The values that follow come from PubChem BioAssay AID2734 (National Center for Advancing Translational Sciences (NCATS), 2010).

Inconclusive results are not listed. Where a call stands in place of a potency, no number is given. Active and inactive are the calls of the source. Calls follow the shape of the dose curve; as a rule, active = well fitted inhibition curve with a large enough effect; inconclusive = small, poorly fitted or top-dose-only effect, or effect the other way; inactive = no such curve, though single readings can be large or run the other way.

This assay can be described thus: High Content Assay for Compounds that inhibit the Assembly of the Perinucleolar Compartment: DNA Intercalation/PicoGreen Displacement Assay. Conditions: fluorescence (intercalation counter-screen); series mostly up to 57.1 µM. The source says: High Content Assay for Compounds that inhibit the Assembly of the Perinucleolar Compartment
NIH Chemical Genomics Center [NCGC]
NIH Molecular Libraries Probe Centers Network [MLPCN]
Assay Submitter (PI): Sui Huang, Northwestern University, Feinberg School of Medicine, Cell and Molecular Biology, Chicago, Illinois.
The perinucleolar compartment (PNC) is a non-membrane-bound nuclear subdomain that is associated with but structurally distinct from the nucleolus. The PNC is a heritable trait, in which the number of PNCs per cell in daughter cells often mimics that of their mother cells. The PNC is heterogeneous in shape, is stable through interphase, disassembles during mitosis, and reassembles in early G1. The PNC is concentrated with newly synthesized RNA polymerase III (pol III) RNAs (MRP RNA, RNAse P H1 RNA, hY RNAs[hY1, 2, 5], Alu RNA, and SRP [7SL] RNA) and RNA binding proteins (nucleolin, PTB, CUG-BP, KSRP, Raver1, Raver2, and Rod).
Extensive in vitro studies have shown that the PNC is unique to tumor cells and preferentially forms in tumor cells derived from solid tissues. Examination of cancer cell lines from various origins and malignant capacities has shown that PNC prevalence correlates with the malignancy of tumors and has the potential to be developed as a pan-cancer prognostic marker.
Although the PNC is associated with a DNA locus and a handful of components have been identified, much remains to be investigated regarding the structure and function of the PNC and its mechanistic link to cancer. We have previously shown that PNC prevalence reduction is a valid strategy to identify compounds that can be used to study the structure and function of the PNC. It is necessary, however, to create a screening platform that is able to test a large number of compounds in an automated fashion. Here we report the development and robustness of an automated whole-cell phenotypic image-based screening assay that is capable of identifying such compounds.
Therefore, we conducted a DNA intercalation/displacement assay on the lead candidates in order to exclude compounds with this mechanism of action. PicoGreen is a DNA intercalator that becomes excitable at 488 nm and emits at 520 nm when bound to DNA. Compounds which displace the dye will decrease fluorescence intensity and were considered DNA intercalators/displacers. In order to rule out potential fluorescence artifacts, a measurement of compound plus DNA only was also calculated.
1. A supercoiled plasmid (pBR322) was diluted to 200 ng/ml in TE and 2 ul was dispensed into 1536 well black plates Multidrop Combi.(ThermoFisher).
2. Followup compounds dissolved in 100% DMSO were transferred using a pintool (23 nl).
3. Compounds were incubated in the presence of DNA for 30 minutes at room temperature.
4. A baseline signal was measured using an Envision PMT based plate reader using a 488 nm excitation filter and a 520 nm emission filter.
5. The PicoGreen dye (Invitrogen) was diluted in TE and 2 ul/well was dispensed to the 1536 well plate using a Multidrop Combi.
6. Plates were incubated at 37 C for 10 minutes prior to being read on the envision plate reader. 100 ng/ml of Propidium Iodide was used as the positive intercalation control.
Regarding `CSc1nnc2c3ccccc3n(CCc3ccccc3)c2n1`, the Potency entry is “inactive”.
The value for `Nc1cccc(-c2nc3ccc(N)cc3s2)c1` was “inactive”; that for `CC(=O)Nc1ccc(S(=O)(=O)Oc2ccc3c(c2)C(C)=CC(C)(C)N3)cc1` was “inactive”; that for `Cc1ccc(NC2=C/C(=N/S(=O)(=O)c3cccs3)c3ccccc3C2=O)cc1` was 3.55 µM (active).
To `O=C1C(Nc2ccccc2)=C/C(=N/S(=O)(=O)c2cccs2)c2ccccc21` belongs 2.82 µM (active); to `CCN(CC)c1ccc(N=Cc2ccccc2[N+](=O)[O-])cc1`, 3.16 µM (active); to `CC(/C=C/c1ccccc1)=N/NC(=O)c1cc([N+](=O)[O-])cc([N+](=O)[O-])c1`, “inactive”.
To `O=[N+]([O-])c1cc(/C=N/Nc2nc3ccccc3[nH]2)c(O)cc1O` belongs 22.4 µM (active).
For the compound `CSc1nc(-c2ccc(C)cc2)nc(C(Cl)Cl)n1`, the Potency result is “inactive”.
The value for `CCOC(=O)c1c(NC(=O)c2c(-c3ccccc3)noc2C)sc(C)c1-c1ccccc1` was “inactive”.
For `Nc1ccc2c(c1)C(=O)C(=O)c1ccccc1-2`, the Potency is 12.6 µM (active).
The value for `CCCNC1=C(N(C(C)=O)c2cccc(F)c2)C(=O)c2ccccc2C1=O` was “inactive”; that for `CCOC(=O)CSc1nc2c(sc3ccc([N+](=O)[O-])cc32)c(=O)n1Cc1ccco1` was “inactive”; that for `Cc1cc(=O)[nH]c(N=N/C(=N/Nc2ccccc2C)c2ccccc2)n1` was 2 µM (active).
The value for `CCN(CC)C(=S)SSC(=S)N(CC)CC` was “inactive”.
Regarding `CC(=O)/C(C#N)=C1\NC(=O)C(Cc2ccc(C)c(C)c2)S1` (configuration not stated), the Potency entry was “inactive”.
To `O=C(Nc1ccc(NC(=O)C2CC2)cn1)c1ccccc1Cl` belongs “inactive”; to `Cc1ccc(Cl)cc1N(CC(=O)N1CCCCCC1)S(C)(=O)=O`, “inactive”.
To `CCOC(=O)NC1(Nc2ccc(C)cc2)Oc2ccccc2O1` belongs “inactive”; to `C/C(=N/OCO/N=C(/C)c1ccc(F)cc1)c1ccc(F)cc1`, “inactive”; to `O=C(Nc1cccnc1)c1cccs1`, “inactive”.
To `Cc1ccccc1C(=O)NNC(=S)Nc1cccc(C(F)(F)F)c1` belongs “inactive”; to `O=c1[nH]cnc2c1C(c1ccccc1[N+](=O)[O-])c1c(nc[nH]c1=O)O2`, “inactive”.
`O=C1C(=Cc2cccs2)C(=O)c2ccccc21`: the Potency result was “inactive”.
The value for `Cc1cc(C)c(S(=O)(=O)/N=C2/C=C(Sc3ncn[nH]3)C(=O)c3ccccc32)cc1C` was 12.6 µM (active); that for `O=C1C(=O)c2ccc(-c3ccccc3)cc2-c2ccccc21` was 4.47 µM (active); that for `COC(=O)c1ccc(CSc2ccccc2C)o1` was “inactive”.
